18 compounds from PubChem BioAssay can be followed below.

The source made the active and inactive calls.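 Rule for the calls: active = hit in primary screen, with calcium signal over 5 SD above buffer well mean in both duplicates; inactive = the rest.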

This assay can be described thus: calcium flux activation in mu-opioid HEK293 cells, confirmation, counter-screen for TRPC4 activator project, cell-based, HEK293 mu-opioid receptor line (AID 449723).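 Note: counter screen cells carry the mu-opioid receptor alone and lack TRPC4.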 The following applies: Fluo-4 calcium fluorescence, at 10 µM. For orientation: Calcium flux is commonly read through the fluorescence of an indicator in the cells.
With `Clc1ccc(N=C2SCC3CCCCN23)cc1` (stereo not drawn), the result was inactive.

With `O=S(=O)(c1ccc(Oc2ccc(Br)cc2)cc1)N1CCOCC1`, the result was inactive.

`O=S(=O)(Nc1ccc(S(=O)(=O)Nc2cccc3ccccc23)cc1)c1ccccc1`: the result was inactive. The entry for `COc1ccc(N(C(=O)c2snc(C(N)=O)c2N)C(C(=O)NC2CCCCC2)c2ccc(C)o2)c(OC)c1` (stereo not drawn) is “inactive”. Next, `Cc1ccc(S(=O)(=O)Nc2ccc(N=Nc3ccc(O)cc3)cc2)cc1`: “inactive”. Next, `O=C(c1ccccc1)c1coc2ccc(O)c(CN3CCOCC3)c12`: “inactive”; `CCOc1ccc(N=CNc2ccc(OCC)cc2)cc1`: “inactive”.

As to `COCCSc1ccccc1C(=O)N1CCC(Cc2ccccc2)CC1`, the result was inactive. Next, `O=C(c1ccccc1F)N1CCN(c2ccc([N+](=O)[O-])c3cccnc23)CC1`: “inactive”. The entry for `Cc1ccc(NS(=O)(=O)c2cc(C(=O)N3CCc4ccccc4C3)ccc2Cl)cc1` is “inactive”. For `CCn1cc(CN2CCC(n3nccc3NC(=O)CCOc3ccccc3)CC2)c(C)n1`, the outcome was inactive.

Take `CCN1CCN(c2ccc(S(=O)(=O)N3CCCCC3)cc2NC(=O)COc2cc(C)ccc2Cl)CC1`: the result was inactive. With `CN(C)CCCCOc1cccc(Br)c1`, the outcome was inactive. Next, `CC(C)c1ccc(C(C)NCCS(=O)(=O)c2ccc(Br)cc2)cc1` (stereo not drawn): “inactive”; `COc1cc2c(C(=O)N3CCN(C)CC3)c(CSc3ccccc3)n(C)c2cc1Br`: “inactive”; `Cc1c(N2C(=O)/C(=C/c3ccccc3)SC2=S)c(=O)n(-c2ccccc2)n1C`: “inactive”. Next, `Cc1n[nH]c(C)c1Cc1c(F)cccc1Cl`: “inactive”; `O=C(Nc1ccc([N+](=O)[O-])cn1)C1CCCCC1`: “inactive”.
